A short description of assay [1]: compound effects on lung adenocarcinoma cell viability – A549, calcein-AM fluorescence, 48 h, basal, profiling panel (AID 1162). Also: test concentration not given here. Conditions: higher = more signal.
Assay [2] can be described thus: compound effects on differentiated 3T3-L1 adipocyte viability – cell-based, 3T3-L1 adipocytes, calcein-AM fluorescence, 48 h, basal, profiling panel (AID 1163). Also: test concentration not given here. The note with it: 3T3-L1 adipocytes viability, higher = more signal.
The nature of assay [3]: compound effects on hepatocellular carcinoma cell viability – HepG2, calcein-AM fluorescence, 48 h, basal, profiling panel (AID 1164). Also: test concentration not given here. The note with it: higher = more signal.
Assay [4] in a line: compound effects on multiple myeloma cell viability – MM1S, calcein-AM fluorescence, 48 h, basal, profiling panel (AID 1165). Also: test concentration not given here. Conditions: higher = more signal.
The nature of assay [5]: calcein-AM signal in unstimulated myeloma cells – cell-based, calcein-AM fluorescence, 48 h, PK04 Diversity Set, profiling panel (AID 1166).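 Also: cells grown under basal conditions without added stimulus; test concentration not given here.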 The note with it: RPMI8226 myeloma viability, higher = more signal.
A short description of assay [6]: JC-1 mitochondrial signal, unstimulated HepG2 cells – cell-based, JC-1 fluorescence, 24 h, 100 nL compound, profiling panel (AID 1167). Also: test concentration not given here. The note with it: HepG2 mitochondrial potential, higher = more signal.
Assay [7] in a line: JC-1 mitochondrial signal, unstimulated adipocytes – cell-based, JC-1 fluorescence, 3T3-L1 adipocytes, 24 h, 100 nL compound, profiling panel (AID 1168). Also: test concentration not given here. The note with it: JC-1 mitochondrial fluorescence, higher = more signal, called active from +8 up or from −8 down.
Assay [8] is described as follows: JC-1 mitochondrial signal, unstimulated myeloma cells – cell-based, JC-1 fluorescence, RPMI8226, 24 h, 100 nL compound, profiling panel (AID 1169). Also: test concentration not given here. Conditions: JC-1 mitochondrial potential fluorescence, higher = more signal.
The nature of assay [9]: JC-1 mitochondrial signal, unstimulated MM1S myeloma – cell-based, JC-1 fluorescence, 24 h, 100 nL compound, profiling panel (AID 1170). Also: test concentration not given here. The note with it: MM1S mitochondrial potential, higher = more signal.
A short description of assay [10]: resazurin metabolic signal in A549 cells – cell-based, resazurin fluorescence, 24 h, PK04 Diversity Set, profiling panel (AID 1171). Also: test concentration not given here. Conditions: A549 viability, higher = more signal, called active from +8 up or from −8 down.
The nature of assay [11]: resazurin metabolic signal in HepG2 cells – cell-based, resazurin fluorescence, 24 h, PK04 Diversity Set, profiling panel (AID 1172). Also: test concentration not given here. Conditions: HepG2 viability, higher = more signal.
Assay [12] is described as follows: budding yeast growth changes without added modifier – OD600, strain BY4716, 24 h, basal condition, primary screen (AID 1173). Conditions: S. cerevisiae BY4716 growth, OD600, 24 h; higher = more signal, called active from +8 up or from −8 down.
Assay [13] is described as follows: viability profiling in MM1S myeloma cells – cell-based, resazurin fluorescence, basal, 24 h, PK04 Diversity Set, profiling panel (AID 1174). Also: test concentration not given here. The note with it: higher = more signal, called active from +8 up or from −8 down.
Assay [14] addresses Dihydroorotate dehydrogenase (quinone), mitochondrial (Plasmodium falciparum (isolate 3D7)) (UniProt Q08210). In words: inhibition of P. falciparum DHODH – biochemical, C-terminal His tag, absorbance 600 nm, primary screen (AID 1175).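 Also: recombinant parasite enzyme with a five histidine tag at its C terminus; test concentration not given here.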 Conditions: PfDHODH enzyme, DCIP absorbance 600 nm; higher = more signal, called active from +8 up or from −8 down.
The nature of assay [15]: inhibition of PAO1 biofilm formation – strain PAO1, LB-PBS medium, absorbance 600 nm, primary screen (AID 1176). Also: test concentration not given here. Conditions: P. aeruginosa PAO1 growth/biofilm, A600, 12 h; higher = more signal.
A short description of assay [16]: growth modulation of vineyard yeast isolate – strain RM11-1a, OD600, basal, 24 h, primary screen (AID 1177).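 Also: cultures grown under basal conditions with no added stressor; test concentration not given here.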 Conditions: S. cerevisiae RM11-1a growth, OD600, 24 h; higher = more signal, called active from +8 up or from −8 down.
Assay [17] in a line: growth of efflux-deficient E. coli DRC39 – strain DRC39, OD650, 24 h, E. coli filamentation inducers, primary screen (AID 1178).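 Also: growth measured as culture turbidity by optical density at 650 nm; test concentration not given here.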 The note with it: E. coli DRC39 acrAB, higher = more signal, called active from +8 up or from −8 down.
Assay [18] in a line: growth of efflux-deficient E. coli DRC39 – strain DRC39, OD650, 48 h, E. coli filamentation inducers, primary screen (AID 1179).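 Also: screen aims at cell division blockers that make cells filament.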 The note with it: E. coli DRC39 delta-acrAB growth, higher = more signal, called active from +8 up or from −8 down.
A short description of assay [19]: viability profiling in RPMI8226 myeloma cells – cell-based, resazurin fluorescence, basal, 24 h, PK04 Diversity Set, profiling panel (AID 1180).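 Also: RPMI8826 multiple myeloma cell line at 5000 cells per well; test concentration not given here.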 Conditions: higher = more signal.
Assay [20] addresses E3 ubiquitin-protein ligase XIAP (Homo sapiens) (UniProt P98170). Nature of the assay: small molecules binding XIAP protein – biophysical, small-molecule microarray, fluorescence 635 nm, primary screen (AID 1181).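 Also: score merges 667 nm emission and signal to noise over triplicate slides.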 The note with it: higher = more signal.

Calls of active or inactive are those of the source. Unless noted, no rule for the calls is given here.

Sequence of Dihydroorotate dehydrogenase (quinone), mitochondrial (Plasmodium falciparum (isolate 3D7)) (Q08210 whole entry, looked up): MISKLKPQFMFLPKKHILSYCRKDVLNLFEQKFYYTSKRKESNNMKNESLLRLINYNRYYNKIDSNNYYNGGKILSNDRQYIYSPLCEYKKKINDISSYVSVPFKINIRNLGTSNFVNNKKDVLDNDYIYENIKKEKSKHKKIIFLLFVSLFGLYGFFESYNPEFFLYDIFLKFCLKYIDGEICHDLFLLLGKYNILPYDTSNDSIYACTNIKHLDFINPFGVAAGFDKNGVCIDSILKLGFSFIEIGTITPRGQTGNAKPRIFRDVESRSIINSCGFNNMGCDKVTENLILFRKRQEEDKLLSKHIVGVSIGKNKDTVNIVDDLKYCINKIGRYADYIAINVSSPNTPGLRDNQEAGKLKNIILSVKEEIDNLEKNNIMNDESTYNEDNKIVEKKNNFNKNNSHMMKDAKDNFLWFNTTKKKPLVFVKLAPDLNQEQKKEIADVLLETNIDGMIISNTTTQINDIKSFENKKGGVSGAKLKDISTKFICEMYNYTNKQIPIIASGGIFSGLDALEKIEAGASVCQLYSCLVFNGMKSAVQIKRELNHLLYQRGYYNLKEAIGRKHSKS
Sequence of E3 ubiquitin-protein ligase XIAP (Homo sapiens) (P98170 whole entry, looked up): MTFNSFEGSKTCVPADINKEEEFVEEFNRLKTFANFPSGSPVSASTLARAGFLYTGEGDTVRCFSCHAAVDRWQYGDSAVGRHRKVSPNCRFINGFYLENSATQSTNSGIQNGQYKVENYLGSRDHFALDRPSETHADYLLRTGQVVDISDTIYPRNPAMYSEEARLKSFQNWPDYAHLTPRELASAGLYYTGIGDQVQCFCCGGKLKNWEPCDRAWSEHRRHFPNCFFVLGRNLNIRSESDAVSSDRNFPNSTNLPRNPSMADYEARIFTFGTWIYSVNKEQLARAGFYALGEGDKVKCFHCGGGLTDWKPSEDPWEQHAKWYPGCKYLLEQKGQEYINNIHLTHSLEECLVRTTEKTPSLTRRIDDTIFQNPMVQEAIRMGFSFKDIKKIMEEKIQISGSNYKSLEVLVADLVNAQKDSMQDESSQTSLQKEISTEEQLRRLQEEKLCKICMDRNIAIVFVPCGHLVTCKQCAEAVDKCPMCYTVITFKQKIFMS

Take `COc1ccc(C#Cc2ccc3c(c2)[C@]2(C(=O)N3)[C@H](C(=O)NC[C@H](O)c3ccccc3)[C@H]3C(=O)O[C@H](c4ccccc4)[C@H](c4ccccc4)N3[C@@H]2c2ccc(O)cc2)cc1`: the z-score in assay [1] was 0.0902; in [2], -0.753; in assay [3], -0.0809; in [4], -3.27; in assay [5], -4.13; in [6], -1.93. Moreover, the z-score in assay [7] is -0.523 (inactive); in assay [8], -1.11; in assay [9], -1.57; in assay [10], -0.226 (inactive); in [11], -0.475; in assay [12], -0.26 (inactive). Besides, the z-score is -2.61 (inactive) in [13]; 0.971 (inactive) in assay [15]; 2.29 (inactive) in assay [16]; 0.0945 (inactive) in [17]; 0.51 (inactive) in assay [18]; -3.97 in [19]. The composite z-score in [14] is 0.843 (inactive); in assay [20], 0.262.
With `CCOC(=O)C1=C[C@@H](C(C)(C)C)N(S(=O)(=O)c2ccc(C)cc2)[C@H]1c1ccc(F)cc1`, the z-score in assay [1] is -1.5; in [2] it was 0.131; in assay [3] it was -1.71; in assay [4] it was -1.55; in assay [5] it was -3; in assay [6] it was 4.5. Also, the z-score in [7] was -0.43 (inactive); in assay [8] it was -1.03; in [9], -0.781; in assay [10], 0.627 (inactive); in assay [11], -0.457; in assay [12] it was 2.32 (inactive). Besides, the z-score in assay [13] is -0.544 (inactive); in assay [15] it was -0.116 (inactive); in assay [16] it was 1.78 (inactive); in assay [17], -0.731 (inactive); in [18], -0.791 (inactive); in assay [19], -2.36. In addition, the composite z-score was 0.412 (inactive) in assay [14] and -0.02 in assay [20].
In the case of `CO[C@H]1O[C@H](CO)[C@@H](OC(=O)Nc2ccc(C(F)(F)F)cc2)[C@H](OC(=O)Nc2ccc3c(c2)OCO3)[C@@H]1OC(=O)Nc1ccc2c(c1)OCO2`, the z-score in assay [1] was -0.903; in assay [2] it was 0.102; in [3] it was -1.81; in assay [4], -3.42; in assay [5] it was -3.51; in assay [6], -1.62. Besides, the z-score in assay [7] is -0.855 (inactive); in assay [8], -1.32; in assay [9], -1.36; in assay [10], -1.99 (inactive); in assay [11], -1.09; in [12] it was 0.867 (inactive). Besides, the z-score in assay [13] was -2.45 (inactive); in assay [15] it was 1.54 (inactive); in [16], 3.25 (inactive); in assay [17], 1.53 (inactive); in [18], 0.2 (inactive); in assay [19], -1.97. Also, the figures for the composite z-score in [14] and in [20] were 0.524 (inactive) and 0.098, respectively.
In the case of `CC(=O)NCCCC[C@@H]1NC(=O)[C@H]2C[C@@H](C(=O)NCCCCCCNC(=O)CS)[C@@H](c3ccc(O)cc3)N2C1=O`, the z-score in assay [1] was -0.224; in assay [2], 0.726; in assay [3] it was -1.28; in assay [4] it was -0.197; in assay [5], 0.0535; in assay [6], -1.33. Also, the z-score is 0.184 (inactive) in assay [7]; -0.0883 in assay [8]; -0.213 in assay [9]; -0.689 (inactive) in assay [10]; -0.294 in assay [11]; 0.429 (inactive) in [12]. Moreover, the z-score in assay [13] was -0.523 (inactive); in assay [15] it was 1.08 (inactive); in [16], 0.518 (inactive); in assay [17], -0.622 (inactive); in assay [18] it was -1.35 (inactive); in [19], -0.803. Also, the figures for the composite z-score in assay [14] and in assay [20] were 0.761 (inactive) and 0.125, respectively.
Regarding `COc1ccc(CCNC(=O)[C@@]2(Sc3ccc(C)cc3)CC(=O)N(C3Cc4ccccc4C3)[C@@H]2c2ccc(CO)cc2I)cc1`, the z-score in assay [1] is 2.04; in assay [2] it was 0.129; in [3], 0.082; in [4], -2.56; in [5], -1.99; in assay [6], 0.26. For the same compound, the z-score was -0.279 (inactive) in assay [7]; -0.597 in assay [8]; -0.565 in assay [9]; 0.86 (inactive) in assay [10]; 0.0641 in [11]; -3.1 (inactive) in [12]. Also, the z-score in assay [13] is -2.13 (inactive); in [15], -0.171 (inactive); in assay [16], 1 (inactive); in [17], 0.0559 (inactive); in assay [18], -0.325 (inactive); in assay [19] it was -1.43. Moreover, the figures for the composite z-score in assay [14] and in assay [20] were 0.371 (inactive) and 0.148, respectively.
As to `COc1cc2c(cc1O)C(c1cccs1)N(C)CC2` (stereo not given), the z-score in assay [1] was -0.416; in assay [2], -0.344; in assay [3], 0.448; in assay [4] it was 0.405; in assay [5], 0.586; in assay [6], -1.13. The z-score in assay [7] was -0.0427 (inactive); in assay [8], -0.0651; in [9], -1.06; in assay [10], -0.568 (inactive); in [11] it was -0.493; in assay [12] it was 1.11 (inactive). The z-score is -1.55 (inactive) in assay [13]; 0.282 (inactive) in assay [15]; -0.225 (inactive) in assay [16]; 0.34 (inactive) in assay [17]; 0.597 (inactive) in assay [18]; -0.468 in [19]. The composite z-score was -8.08 (active) in [14] and 0.0682 in [20].
In the case of `C[C@H]1NC(=O)[C@@]23C(=O)N[C@@H](Cc4ccccc4)C2[C@H](C)[C@@]2(C)O[C@H]2C3/C=C/C/C=C\CNC(=O)[C@@H]2CCCN2C1=O` (stereo not given in full), the z-score in [1] was -0.197; in assay [2], 0.286; in [3], -0.0389; in assay [4] it was -1.6; in assay [5], 0.727; in assay [6] it was -0.0133. Also, the z-score was 0.0802 (inactive) in assay [7]; 0.263 in [8]; -0.507 in assay [9]; 0.437 (inactive) in assay [10]; 0.23 in assay [11]; -0.704 (inactive) in assay [12]. Moreover, the z-score in assay [13] is 0.607 (inactive); in assay [15] it was -0.0126 (inactive); in assay [16], -0.0532 (inactive); in [17], 0.901 (inactive); in assay [18] it was 0.534 (inactive); in assay [19], 1.14. In addition, the composite z-score in [14] was -1.43 (inactive); in assay [20], 0.0049.

The values above are taken from PubChem BioAssay.
